# A selection: hits, their analogues and other compounds. The true share with any hit is near 2.7%.
# CFTR F508del cor = F508del CFTR correction, initial screen, CFBE line, single point | activity (quench increase), % at 7.58 µM | 350,000 compounds, 0.36% hits | CFBE cells, YFP halide quenching; stimulated with forskolin plus potentiator P3; % fluorescence drop versus neutral controls | AID 720511, 2013;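 active = mean added fluorescence quench of at least 8% versus neutral control, with both replicates also reaching 8%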;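 also: cells transiently co-express mutant CFTR-F508del with the halide-sensitive YFP; corrector assay measuring rescue of mutant channel to the surface after 24 h compound exposure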
# Wnt act = Wnt/beta-catenin pathway activators, primary screen, cell-based, plate reader, single point | AID 743398, 2014 | Wnt/beta-catenin reporter cell assay, activator | 300,000 compounds, 1.2% hits | activation, % at 9.35 µM; in the data active = activation above about 30%, passing the limit was not always enough;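 also: 0% = neutral control wells and 100% = positive control wells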
# HIV Env fusion = inhibitors of HIV-1 Env-driven cell-cell fusion, primary screen, HeLa-JRFL effector, CEM21 target cells, luciferase | 360,000 compounds, 1.1% hits | inhibition, % at 12.3 µM;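 active = mean replicate inhibition score of at least 50 and every replicate individually at or above 50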;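 also: 0% = plate neutral controls and 100% = maraviroc near 300 nM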
# GSIS activator = GLuc luminescence reporter in INS-1E cells, primary screen for activators of glucose-dependent secretion of insulin; INS-1E GLuc reporter insulin secretion, 2-3 h; activation, % at 16.6 µM; 370,000 compounds, 0.61% hits; AID 743287, 2014;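 active = lowest replicate activation of at least 40%, so every replicate reaches that level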;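 also: 0% = median of neutral control wells and 100% = median of IBMX positive control wells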
# MITF TRPM1 HTS = activators of MITF-driven TRPM1 promoter reporter, primary screen, cell-based, SK-MEL-5, luciferase, single point; activation, % at 12.5 µM; 300,000 compounds, 0.75% hits; SK-MEL-5 TRPM1-promoter luciferase, 24 h; % of positive control, neutral wells = 0;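 active = mean activation of at least 80% with every replicate also reaching 80%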;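 also: 0% = neutral control wells and 100% = parthenolide positive control wells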
# Numbers without * were called inactive; · = no result given; ! = not active in a repeat; [ ] = dose if it differs, or a comment.
SMILES,CFTR F508del cor,Wnt act,HIV Env fusion,GSIS activator,MITF TRPM1 HTS
O=C(Nc1nc(-c2ccc(-c3ccccc3)cc2)cs1)C1=COCCO1,·,·,10.0,84.5*,-3.6
O=C(Nc1ccc(F)cc1)c1ccccc1NC(=O)C1CCCCC1C(=O)O (stereo not drawn),1.6,4.7,-11.2,-0.1,·
Cc1cccc(N2C(=O)C(Cl)=C(N3CCOCC3)C2=O)c1,-32.1,2.8,-3.0,4.0,·
CCCNC(=O)c1ccc2c(=O)c(O)c(-c3ccc(C)cc3)[nH]c2c1,3.7,-3.2,43.1,11.1,-39.8
CN(C)CC(=O)Nc1ccc2c(c1)[C@H]1C[C@@H](CC(=O)NCc3ccccc3)O[C@@H](CO)[C@H]1O2,-4.2,·,3.1[16.7 µM],17.2,·
CCOC(=O)c1ccc(-c2ccc3c(c2)CCC3)nc1C,·,38.0*,-186.6,-25.7,75.8
C/C=C/c1ccc2c(c1)[C@H]1[C@H](CCN1C(=O)c1ccc(F)cc1)[C@H](CO)N2,1.4,·,·,10.5,·
O=c1c2c(nc3c(-c4ccc(Cl)cc4)c[nH]n13)CCCC2,·,-26.9,62.3*,·,-44.7
O=C(COc1cccnc1[N+](=O)[O-])Nc1ccc2c(c1)CCC2,0.5,5.3,-10.2,-16.0,3.5
CNc1ncc(C(=O)C(C)(C)C)s1,·,0.5,·,·,2.9
OCCC1CN(Cc2nc(-c3ccccc3)cs2)CCN1Cc1ccc(F)cc1 (stereo not drawn),0.7,-3.3,26.4,·,-7.9
O=C1C(Cl)=C(N2CCCCCC2)C(=O)N1c1ccccc1,·,-4.5,104.9*,·,-7.8
CO[C@H]1CN(C)C(=O)c2ccc(NC(C)=O)cc2OC[C@@H](C)N(Cc2nccs2)C[C@@H]1C,1.5,·,10.6[16.7 µM],-8.8,·
Nc1ccc2nc(NC(=O)C3CCCCC3)sc2c1,-1.4,48.4*,-42.4,-3.6,60.4
CN(C)CC(=O)N1CCCCN2[C@@H](CO)[C@H](c3ccc(/C=C/c4ccccc4)cc3)[C@@H]2C1,-7.6,·,·,11.5,·
C[C@H]1CN([C@@H](C)CO)C(=O)c2cc(NC(=O)Nc3cccc4ccccc34)ccc2O[C@H]1CN(C)Cc1ccc(C(=O)Nc2ccccc2N)cc1,-0.4,·,·,2.0,·
c1ccc(-c2csc(NC3=NCCCCC3)n2)cc1,10.6*,-2.5,3.6,3.4,-4.1
Cc1cc2c(cc1S(=O)(=O)Nc1ccc(F)cc1)n(C)c(=O)c(=O)n2C,10.9*,-2.2,-9.9,-28.4,-6.4
CCOC(=O)c1ccc(NC(=O)CCc2nc(-c3ccc(Cl)cc3)no2)cc1,·,0.2,58.8*,·,-17.4
COc1ccc2c3c(n(C)c2c1)[C@@H](CO)N(C(=O)C1CCCCC1)CC31CN(C(=O)c2ccncc2)C1,·,·,·,0.1,·
C[C@@H]1CN([C@@H](C)CO)C(=O)c2cc(NS(C)(=O)=O)ccc2O[C@@H](C)CCCCO[C@H]1CN(C)C,-1.1,·,3.0[16.7 µM],3.4,·
Cc1nn(C)c(C)c1S(=O)(=O)N(CC(=O)NC1CCCCCC1)c1ccc(C(C)C)cc1,-0.6,-1.1,-7.2,·,·
Cc1cc(C(=O)Nc2nc3ccc(Cl)cc3s2)nn1C,1.7,60.2*,-146.5,5.6,·
C[C@H](CO)N1C[C@H](C)[C@H](CN(C)S(=O)(=O)c2cccc(F)c2)OCc2ccccc2-c2c(n(C)c3ccccc23)C1=O,-0.3,-2.2,97.5*!,-12.7,·
COc1ccc(NC(=O)Nc2ccc3c(c2)C(=O)N([C@@H](C)CO)C[C@H](C)[C@H](CN(C)Cc2ccc(Cl)c(Cl)c2)OCCCC[C@@H](C)O3)cc1,1.5,·,32.9[16.7 µM],-7.1,·
SMILES,CFTR F508del cor,Wnt act,HIV Env fusion,GSIS activator,MITF TRPM1 HTS
O=C(CCN1C(=O)/C(=C\c2ccccc2)SC1=S)NCCCN1CCOCC1,-1.6,-2.3,-20.2,18.1,6.1
CCSc1ccc(/C(N)=N/OC(=O)c2cccs2)cn1,-1.9,29.1,-48.1,-1.5,107.8*
CCCC#Cc1ccc([C@@H]2[C@@H](CO)N3C(=O)CN(C(=O)CN4CCOCC4)C[C@@H]23)cc1,0.5,·,·,6.5,·
C=C1CCN([C@@H](CC(C)C)C(=O)Nc2ccc(OC)cc2)S(=O)(=O)c2ccccc21,-2.6,-3.3,102.1*,-32.1,0.4
O=C(c1cc(-c2ccc(Cl)c(Cl)c2)on1)N1CCOCC1,3.0,2.9,-52.3,6.0,89.8*
CCCC(=O)Nc1ccc2c(c1)C(=O)N(C)[C@H]1CC[C@H](CC(=O)N3CCc4ccccc4C3)O[C@H]1CO2,0.1,·,-3.7[16.7 µM],-2.3,·
C=CCn1c(SCc2c(C)noc2C)nc2ccccc2c1=O,·,·,62.4*,18.9,-1.7
COc1ccccc1CNC(=O)C[C@H]1C[C@H]2c3cc(NS(C)(=O)=O)ccc3O[C@H]2[C@H](CO)O1,1.8,·,-3.2[16.7 µM],-2.2,·
C[C@H](CO)N1C[C@H](C)[C@H](CN(C)CC2CCCCC2)Oc2c(NS(=O)(=O)c3cn(C)cn3)cccc2C1=O,-3.1,·,-8.4[16.7 µM],-2.1,·
Cc1cc(NC(=O)CS(=O)(=O)c2cn(Cc3ccccc3Cl)c3ccccc23)no1,·,-0.9,89.9*,-6.9,0.0
CC[C@H](C)[C@@H]1NC(=O)[C@@H](CC(C)C)NC(=O)[C@H](C(C)C)NC(=O)[C@H]2CSSC[C@H](NC1=O)C(=O)N2,-11.1,-3.0,69.3*,6.8,·
COC(=O)[C@H](Cc1ccccc1)NC(=O)NCc1ccccc1,0.8,-1.5,8.8,-1.3,·
COc1ccc(NC(=O)c2cc(-c3cccs3)on2)cc1OC,·,·,-13.9,·,31.8
CC(CC(=O)Nc1ccc2c(c1)OCCO2)c1ccccc1 (stereo not drawn),·,55.7*,9.3,·,·
COc1ccc2noc3c2c1C(=O)c1ccccc1-3,37.3*,8.5,0.1,4.1,-29.9
CN1CCN(C(=O)C[C@H]2C[C@@H]3c4cc(NS(C)(=O)=O)ccc4O[C@@H]3[C@H](CO)O2)CC1,0.8,·,64.2*[16.7 µM],5.3,·
Brc1ccc2c(c1)-c1ccccc1C1=NCCN12,2.9,-2.7,-374.0,·,·
Cc1cc(C)nc(Nc2n[nH]c(-c3ccc(N)cc3)n2)n1,·,46.9*,-113.1,·,·
